Results filed as inconclusive are left out. The call rests on the fitted dose curve; in most records, active means well fitted curve in either direction with a large enough effect (not every such curve was filed as active); inconclusive means small, poorly fitted or top-dose-only effect, or another doubt; inactive means flat fitted curve, though single readings scatter.
assay: AP1 Signaling Pathway (AID 357); conditions: ME-180 (cervical carcinoma) AP-1-bla reporter, EGF-induced, beta-lactamase ratio, 5 h; at 17.2 µM (top of the series) unless noted
In short: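 Read-out was the 460nm/530nm emission ratio (excitation 405nm) after CCF4 loading for 2.5 hours at room temperature. Cells carried an AP-1-driven beta-lactamase reporter, were stimulated with EC50 EGF plus compound for 5 hours, and AC50 values came from titrations.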
On the % scale 0 is the no-effect control and ±100 the full control effect.

Activity change, negative = inhibition, inactive:
Cc1[nH]nc(-c2ccc(O)cc2O)c1Oc1ccccc1 -8.71%
Cc1ccc(S(=O)(=O)NC(=O)NCc2ccc3c(c2)OCO3)cc1 12.9%
COc1ccc(OC)c2c1CCC2=O -7.3%
CC1(C)Cc2nc(N)c(C(=O)NCCO)cc2CO1 8.22%
Cc1nc(SCC(N)=O)[nH]c(=O)c1Cc1ccc(OC(C)C)cc1 12%
CCSc1nc(N)c2c3c(sc2n1)CCC3 -12.5%
Cc1nc(NS(=O)(=O)c2ccccc2)sc1NC(=O)OCCN(C)C -8.74%
CCOC(=O)CC(=O)CSc1nc(N)c(C#N)c(-c2ccc(F)cc2)c1C#N -26.2%
CC12CCC(C(=O)NCCCN3CCOCC3)(OC1=O)C2(C)C (configuration not stated) 12%
COc1ccc(C2=Nn3c(nnc3-c3ccccn3)SC2)cc1 -4.44%
COc1ccc(OC(=O)c2cc3ccccc3o2)cc1 1.41%
CCN(CC)CCN1C(=O)C(=O)/C(=C(/O)c2ccc(OC(C)C)cc2)C1c1ccncc1 (configuration not stated) -12%
Cc1cc(Cl)ccc1OCC(=O)OC(C)C(=O)N(C)C (configuration not stated) 3.68%
c1ccc(-n2ncc3c(NCC4CCCO4)ncnc32)cc1 (configuration not stated) -4.47%
COc1cccc(-c2nn3c(-c4ccccn4)nnc3s2)c1 -5.18%
CC(=O)c1c(C(C)=O)c(C)n(NC(=O)c2ccncc2)c1C 2.53%
CC1(C)Cc2c(C#N)c(N3CCN(C(=O)c4ccccc4)CC3)nc(-c3ccco3)c2CS1 -7.63%
